Experimental data from PubChem BioAssay (NCATS).
Results filed as inconclusive are left out. Values without a mark were called inactive. The source made the active and inactive calls. The call rests on the fitted dose curve; in most records, active means well fitted cell-killing curve with a large enough effect; inconclusive means small, poorly fitted or top-dose-only effect, or effect the other way; inactive means no such curve, though single readings can be large or run the other way.
Potency means the concentration at half of the fitted maximal effect.

Assay: Quantitative High-Throughput drug screen in 47 multiple myeloma cell lines against the NCATS MIPE library collection: KHM11_PLB cell viability assay (AID 1918962); further: nearly all actives have a fitted effect of over 35% in size
Details: KHM11 myeloma cell viability, CellTiter-Glo ATP luminescence, 48 h; series mostly up to 45.8 µM; viability, % of DMSO control: at the top concentration
Source text: PI: Beverly A. Mock Ph.D.
Laboratory of Cancer Biology and Genetics,
Center for Cancer Research, National Cancer Institute,
National Institute of Health, Bethesda, Maryland
Drug resistance and disease progression are common in multiple myeloma (MM) patients, underscoring the need for new therapeutic combinations. […] We hypothesized that effective combinations would reduce MYC expression and enhance p16 activity. […] These preclinical data identify potentially useful drug combinations for evaluation in drug-resistant MM and reveal potential mechanisms of combined drug sensitivity.
Described herein is the primary MIPE qHTS used to cherrypick compounds. Validated compounds were then further tested for potential synergistic activiy.
[1] Peat TJ, Gaikwad SM, Dubois W, Gyabaah-Kessie N, Zhang S, Gorjifard S, Phyo Z, Andres M, Hughitt VK, Simpson RM, Miller MA, Girvin AT, Taylor A, Williams D, D'Antonio N, Zhang Y, Rajagopalan A, Flietner E, Wilson K, Zhang X, Shinn P, Klumpp-Thomas C, McKnight C, Itkin Z, Chen L, Kazandijian D, Zhang J, Michalowski AM, Simmons JK, Keats J, Thomas CJ, Mock BA. Drug combinations identified by high-throughput screening promote cell cycle transition and upregulate Smad pathways in myeloma. Cancer Lett. 2023 Aug 1;568:216284. doi: 10.1016/j.canlet.2023.216284. Epub 2023 Jun 24. PMID: 37356470; PMCID: PMC10408729.
SEQUENCE No. (e.g., 1, 2, 3, etc.); […] (e.g., Cells, Incubation, Reagent, etc.); VALUE and DESCRIPTION.
1; Cells; 5 uL; white, solid bottom 1536-well Greiner assay plate.
2; Compounds; 23 nL; Kalypsis pin tool (Wako USA) equipped with a 1536-well pin head to transfer to the assay plates.
3; Incubation; 48 hours; 37C incubation.
4; Reagent;5uL; CellTiter Glo (Promega).
5; Detector; 425V; Luminescence; Viewlux PerkinElmer.
NOTES (numbers refer to Sequence numbers above)
1. The cell-based screening methods employed in this study were like those previously published. Briefly, the corresponding myeloma cell lines were screened in 1,536-well plates with 500 cells, 5-uL per well for inhibition of cell viability (assessed by measuring ATP levels with CellTiterGlo).
2. NCATS MIPE 4.0 library of approved and investigational drugs were added using the Kalypsis pin tool. Wells treated with DMSO only for 100% viability and media only wells for 0% viability were used as controls.
3. The assay plates were covered and incubated for 48 hours in a 37C, 5% CO2 incubator with controlled humidity.
4. After 48 hours, CellTilter-GloTM luminescent substrate mix (Promega) reagent was added to the assay plate and plates we incubated for 5 min at room temperature.
5. Signal was measured as median relative luminescence units on a ViewLux (PerkinElmer) multiplate reader.
[1] Heske CM, Davis MI, Baumgart JT, Wilson K, Gormally MV, Chen L, Zhang X, Ceribelli M, Duveau DY, Guha R, Ferrer M, Arnaldez FI, Ji J, Tran HL, Zhang Y, Mendoza A, Helman LJ, Thomas CJ. Matrix Screen Identifies Synergistic Combination of PARP Inhibitors and Nicotinamide Phosphoribosyltransferase (NAMPT) Inhibitors in Ewing Sarcoma. Clin Cancer Res. 2017 Dec 1;23(23):7301-7311. doi: 10.1158/1078-0432.CCR-17-1121. Epub 2017 Sep 12. PMID: 28899971; PMCID: PMC6636827.
With `O=P(O)(O)C(O)(Cc1cccnc1)P(=O)(O)O` the “viability, % of DMSO control” value was 131%. In the case of `Nc1nc(F)nc2c1ncn2[C@@H]1O[C@H](CO)[C@@H](O)[C@@H]1O`, the Potency is reported as 0.187 µM (active). For `CN1CCCC(n2nc(Cc3ccc(Cl)cc3)c3ccccc3c2=O)CC1` (stereo not given), the Potency was 6.62 µM (active). For `CC(=O)Oc1ccccc1C(=O)Nc1ncc([N+](=O)[O-])s1`, the Potency was 21.5 µM (active). In the case of `CCN1CCCC1CNC(=O)c1cc(S(N)(=O)=O)ccc1OC` (stereo not given), the “viability, % of DMSO control” value is reported as 87%. In the case of `CC1=C(C(=O)O)N2C(=O)[C@@H](NC(=O)C(N)c3ccccc3)[C@H]2SC1` (stereo not given in full), the “viability, % of DMSO control” value is reported as 119%. In the case of `Cc1oc(=O)oc1CN1CCN(c2cc3c(cc2F)c(=O)c(C(=O)O)c2n3C(C)S2)CC1` (stereo not given), the “viability, % of DMSO control” value is reported as 135%. For `C[C@@H](NCCCc1cccc(C(F)(F)F)c1)c1cccc2ccccc12`, the “viability, % of DMSO control” value was 180%. With `O=C(O)CSCC(=O)NC1CCSC1=O` (stereo not given) the “viability, % of DMSO control” value was 121%. With `CN(C)c1ccc(C(=C2C=CC(=[N+](C)C)C=C2)c2ccc(N(C)C)cc2)cc1` the Potency was 0.0166 µM (active). For `CO[C@@]12[C@H](COC(N)=O)C3=C(C(=O)C(C)=C(N)C3=O)N1C[C@@H]1N[C@@H]12`, the Potency was 33.2 µM (active). In the case of `CC(C)(C)C(=O)OCOP(=O)(COCCn1cnc2c(N)ncnc21)OCOC(=O)C(C)(C)C`, the Potency is reported as 0.935 µM (active). With `Cc1onc(-c2ccccc2Cl)c1C(=O)N[C@@H]1C(=O)N2[C@@H]1SC(C)(C)[C@@H]2C(=O)O` the “viability, % of DMSO control” value was 111%. For `CCn1cc(C(=O)O)c(=O)c2cc(F)c(N3CCNCC3)nc21`, the “viability, % of DMSO control” value was 83.7%. For `Cn1nnc2c(C(N)=O)ncn2c1=O`, the “viability, % of DMSO control” value was 115%. With `CO[C@@H]1[C@@H](OC(N)=O)[C@@H](O)[C@H](Oc2ccc3c(O)c(NC(=O)c4ccc(O)c(CC=C(C)C)c4)c(=O)oc3c2C)OC1(C)C` the Potency was 2.64 µM (active). For `NCCCC(O)(P(=O)(O)O)P(=O)(O)O`, the “viability, % of DMSO control” value was 85.6%. With `COCCCOc1cc(C[C@@H](C[C@H](N)[C@@H](O)C[C@H](C(=O)NCC(C)(C)C(N)=O)C(C)C)C(C)C)ccc1OC` the “viability, % of DMSO control” value was 151%. In the case of `CC(C)(C)NC(=O)[C@H]1CC[C@H]2[C@@H]3CC[C@H]4NC(=O)C=C[C@]4(C)[C@H]3CC[C@]12C`, the Potency is reported as 1.18 µM (active). For `Cn1c(=O)c2c(ncn2CC(O)CO)n(C)c1=O` (stereo not given), the “viability, % of DMSO control” value was 110%. With `COc1cc([C@@H]2c3cc4c(cc3[C@H](O)[C@H]3COC(=O)[C@H]23)OCO4)cc(OC)c1OC` the “viability, % of DMSO control” value was 62.8%. For `O=NN(CCCl)C(=O)NC1CCCCC1`, the “viability, % of DMSO control” value was 104%. With `CCOCC(O)COc1ccc(NC(=O)CC[S+](C)C)cc1` (stereo not given) the “viability, % of DMSO control” value was 125%. In the case of `COc1ncnc(NS(=O)(=O)c2ccc(N)cc2)c1OC`, the “viability, % of DMSO control” value is reported as 129%. With `CNS(=O)(=O)CCc1ccc2[nH]cc(C3CCN(C)CC3)c2c1` the Potency was 1.18 µM (active). For `COc1cc(NCc2ccc3nc(N)nc(N)c3c2C)cc(OC)c1OC`, the Potency was 8.33 µM (active). For `CCCc1nc(C)c2c(=O)[nH]c(-c3cc(S(=O)(=O)N4CCN(CC)CC4)ccc3OCC)nn12`, the Potency was 9.35 µM (active). For `N=C(N)c1ccc(OCCCCCOc2ccc(C(=N)N)cc2)cc1`, the Potency was 3.32 µM (active). In the case of `CC(C)(C#N)c1cc(Cn2cncn2)cc(C(C)(C)C#N)c1`, the “viability, % of DMSO control” value is reported as 86.1%. With `Nc1nc(=S)c2[nH]cnc2[nH]1` the Potency was 4.18 µM (active). With `NNC(=O)c1ccncc1` the “viability, % of DMSO control” value was 92.1%. In the case of `N[C@@H](C(=O)N[C@@H]1C(=O)N2C(C(=O)O)=C(Cl)CS[C@H]12)c1ccccc1`, the “viability, % of DMSO control” value is reported as 124%. For `CC(C)C1CCC(C(=O)N[C@H](Cc2ccccc2)C(=O)O)CC1` (stereo not given in full), the “viability, % of DMSO control” value was 72.4%. For `Cc1cccc(Nc2ccncc2S(=O)(=O)NC(=O)NC(C)C)c1`, the “viability, % of DMSO control” value was 70.7%. For `CC(C)C[C@H](NC(=O)[C@H](CCc1ccccc1)NC(=O)CN1CCOCC1)C(=O)N[C@@H](Cc1ccccc1)C(=O)N[C@@H](CC(C)C)C(=O)[C@@]1(C)CO1`, the Potency was 0.001 µM (active). For `COc1c(N2CCNC(C)C2)c(F)cc2c(=O)c(C(=O)O)cn(C3CC3)c12` (stereo not given), the “viability, % of DMSO control” value was 122%. With `CCc1c2c(nc3ccc(OC(=O)N4CCC(N5CCCCC5)CC4)cc13)-c1cc3c(c(=O)n1C2)COC(=O)[C@]3(O)CC` the Potency was 1.48 µM (active). For `COc1ccc2cc3[n+](cc2c1OC)CCc1cc2c(cc1-3)OCO2`, the Potency was 8.33 µM (active). With `CCc1cc(C(N)=S)ccn1` the “viability, % of DMSO control” value was 103%. For `NC1(c2ccc(-c3nc4ccn5c(=O)[nH]nc5c4cc3-c3ccccc3)cc2)CCC1`, the Potency was 5.9 µM (active).
